We go through eight compounds from PubChem BioAssay (Tox21).

Assay [1] is described as follows: Nuclear factor erythroid 2-related factor 2/antioxidant responsive element (Nrf2/ARE) small molecule agonists: qHTS cell viability counter screen in human keratinocytes (AID 1919968; active = well fitted curve in the direction sought with a large enough effect in the repeat runs; an effect the other way counts as inactive or inconclusive; also: nearly all actives have a fitted effect of over 55% in size). Summed up:
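After a 5 h attachment period, ARE-reporter keratinocytes were dosed with compounds in DMSO and then cultured 23 h at 37 C. Cell viability came from CellTiter-Fluor signal read after a further 1 h.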
(In general: In qHTS, concentration-response curves come from the screen itself.)

Assay [2] in a line: Nuclear factor erythroid 2-related factor 2/antioxidant responsive element (Nrf2/ARE) small molecule agonists: luciferase reporter gene qHTS assay in human keratinocytes (AID 1919969). Also: nearly all actives have a fitted effect of over 35% in size. For orientation: Reporter assays use an easily measured gene product as a stand-in for the process of interest.
In assay [3] the target is Gonadotropin-releasing hormone receptor (Homo sapiens) (UniProt P30968). As to the kind of experiment: Human gonadotropin-releasing hormone receptor (GnRHR) small molecule agonists, calcium flux assay in GnRHR-HEK293 cells (AID 1920063). Also: nearly all actives have a fitted effect of over 35% in size. Summed up: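 We seeded human GnRHR-expressing HEK293 cells for 18 hours, loaded them with calcium dye for an hour at 37 C, added test compounds, and recorded fluorescence intensity kinetically for three minutes.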
(Calcium assays in cells follow changes in intracellular calcium, usually with a dye or a luminescent sensor.)

Assay [4] deals with KiSS-1 receptor (Homo sapiens) (UniProt Q969F8). As to the kind of experiment: Human kisspeptin (KISS1R) small molecule agonists, calcium flux assay in KISS1R-HEK293 cells (AID 1920064; active = well fitted curve in the direction sought with a large enough effect in the repeat runs; an effect the other way counts as inactive or inconclusive). Summed up:
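Kinetic calcium assay, 1 s sampling over 3 min at Ex/Em 480/540, in HEK293 cells engineered with human KISS1R; compounds delivered in DMSO after 1 h dye loading.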

A short description of assay [5]: G protein-coupled receptor (GPCR) small molecule agonists, calcium flux assay: HEK293 wild type cell line counter screen (AID 1920065). Summed up: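 Calcium-sensitive dye, loaded 1 h at 37 C into cells cultured 18 h, reports compound-evoked calcium release as fluorescence (Ex/Em 480/540), measured over 3 min. Agonist mode; 15-point titrations, triplicate.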
Assay [6] is described as follows: p53 small molecule agonists, cell-based qHTS assay with human liver microsomes (AID 1963577).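 Also: p53 response element beta-lactamase reporter cells with liver microsomes plus NADPH.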 Summed up: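 HLM-supplemented p53RE-bla reporter assay: 16 h compound exposure at 37 C, microsomes and NADPH each 0.5 mg/mL final, read by fluorescence intensity.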
The nature of assay [7]: p53 small molecule agonists, cell-based qHTS assay with rat liver microsomes (AID 1963578). Summed up: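 Quantitative HTS of the Tox21 10K library: p53RE-bla cells, rat liver microsomes plus NADPH at 0.5 mg/mL final each, 16 h at 37 C, beta-lactamase fluorescence detection.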
A short description of assay [8]: p53 small molecule agonists, cell-based qHTS assay with human liver microsomes: qHTS cell viability counter screen (AID 1963579). Also: nearly all actives have a fitted effect of over 45% in size. Also: potency is read from the fitted curve at half-maximal effect. The procedure, abridged: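 Viability of p53RE-bla cells is measured as CellTiter-Glo luminescence following a 16 h, 37 C incubation with compound, liver microsomes from human donors and NADPH.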
Assay [9] in a line: p53 small molecule agonists, cell-based qHTS assay with rat liver microsomes: qHTS cell viability counter screen (AID 1963580). Also: nearly all actives have a fitted effect of over 45% in size. Summed up: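 HCT-116 p53RE-bla, 4,000 cells/well, 5 h pre-incubation; cpd + rat liver microsomes 0.5 mg/mL + NADPH 0.5 mg/mL (final); 16 h, 37 C; CellTiter-Glo, 30 min RT; luminescence.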
Assay [10] can be described thus: p53 small molecule agonists, cell-based qHTS assay: qHTS cell viability counter screen (AID 1963581). Also: nearly all actives have a fitted effect of over 45% in size. Summed up:
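Following 5 h attachment, HCT-116 p53RE-bla cells took up compound for 16 h at 37 C; the reporter was read with B/G FRET substrate (2 h RT), and viability then via CellTiter-Glo ATP luminescence.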

Assay [11] in a line: p53 small molecule agonists, cell-based qHTS assay (AID 1963582; active = well fitted activation curve with a large enough effect in the signal ratio in the repeat runs, not every such curve was filed as active; the % refers to the signal ratio). The procedure, abridged: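 In this cell-based concentration-response screen, a p53 response element drives beta-lactamase; cells received DMSO-borne compounds after 5 h culture and were incubated a further 16 h before FRET substrate development.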
In assay [12] the target is 5-hydroxytryptamine receptor 2A (Homo sapiens) (UniProt P28223). As to the kind of experiment: 5-hydroxytryptamine receptor 2A (HTR2A) small molecule antagonists, cell-based qHTS assay (AID 1963586). Also: nearly all actives have a fitted effect of over 45% in size. Summed up: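 Antagonist-mode intracellular calcium assay: DOI (4 nM) added after 5 min compound pre-incubation at room temperature to dye-loaded HTR2A-CHO cells. Fluorescence followed for 3 min, sampled every second.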

Assay [13] shares this target. As to the kind of experiment: 5-hydroxytryptamine receptor 2A (HTR2A) small molecule agonists, cell-based qHTS assay (AID 1963587). Also: nearly all actives have a fitted effect of over 30% in size. The procedure, abridged:
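Kinetic calcium-flux fluorescence (2 min, 1 sec intervals) after compound addition in agonist mode. HTR2A-CHO cells were cultured 18 h, then dye-loaded 1 h at 37 C.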

The target in assay [14] is Muscarinic acetylcholine receptor M1 (Homo sapiens) (UniProt P11229). As to the kind of experiment: Cholinergic receptor muscarinic 1 (CHRM1) small molecule antagonists, cell-based qHTS assay (AID 1963588). Also: nearly all actives have a fitted effect of over 40% in size. The procedure, abridged:
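CHRM1-CHO calcium-flux assay, antagonist mode. Cells were seeded 18 h, dye-loaded 1 h at 37 C and given compound for 5 min at RT, then acetylcholine was added at 50nM. FDSS fluorescence was read 3 min; 15 concentrations, three runs.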

Assay [15] is described as follows: cAMP Responsive Elements (CRE) small molecule agonists, cell-based qHTS assay (AID 1963590). The procedure, abridged:
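A CRE-responsive beta-lactamase reporter in HEK 293T cells was used. Treatment ran 3 h at 37 C; detection used LiveBLAzer B/G FRET substrate for 2 h at room temperature.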

The nature of assay [16]: cAMP Responsive Elements (CRE) small molecule antagonists, cell-based qHTS assay (AID 1963591; active = well fitted inhibition curve with a large enough effect in the signal ratio in the repeat runs, not every such curve was filed as active; the % refers to the signal ratio). The procedure, abridged: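 HEK293T cells carrying a CRE-driven beta-lactamase reporter receive compound and NKH477 (0.25 uM final) for 3 h. Fluorescence from LiveBLAzer B/G FRET substrate is read after 2 h at room temperature.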
In assay [17] the target is Beta-2 adrenergic receptor (Homo sapiens) (UniProt P07550). As to the kind of experiment: Adrenergic beta2 receptor (ADRB2) small molecule antagonists, cell-based qHTS assay (AID 1963592). Also: series mostly up to about 92 µM; nearly all actives have a fitted effect of over 50% in size. Summed up: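 Cells (CHO, stable ADRB2 overexpression) incubated 18-20hr at 37C; compounds added from DMSO; agonist mix (1nM isoproterenol, 100uM IBMX, 25uM Ro-20-1724) added; 0.5hr RT; d2-cAMP and anti-cAMP-cryptate added; 1hr RT; 665/615 nm read.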

Assay [18] deals with Muscarinic acetylcholine receptor M1 (Homo sapiens) (UniProt P11229). As to the kind of experiment: Cholinergic receptor muscarinic 1 (CHRM1) small molecule agonists, cell-based qHTS assay (AID 1963589). Also: nearly all actives have a fitted effect of over 35% in size. The procedure, abridged:
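Measures agonist-induced intracellular calcium rise. Stable human CHRM1 CHO line, 1 h dye load at 37 C, compounds from DMSO, kinetic fluorescence read.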

Assay [19] addresses D(2) dopamine receptor (Homo sapiens) (UniProt P14416). As to the kind of experiment: Dopamine D2 receptor (DRD2) small molecule agonists, cell-based qHTS assay (AID 1963594). Also: nearly all actives have a fitted effect of over 35% in size. The procedure, abridged: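 cAMP accumulation in DRD2-HEK293 cells measured by HTRF after 1 h detection; compounds added 10 min before NKH477 (200nM […]) forskolin-analogue stimulation, 30 min at room temperature, with Ro20-1724 present at 0.1 mM final.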

The target is the same in assay [20]. As to the kind of experiment: Dopamine D2 receptor (DRD2) small molecule antagonists, cell-based qHTS assay (AID 1963595; active = well fitted inhibition curve with a large enough effect in the signal ratio in the repeat runs, with a control signal flat; the % refers to the signal ratio). Summed up:
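Stable D2 receptor HEK293 line, 24 h after seeding. Compound preincubated 10 min, then quinpirole (12 nM) with forskolin analogue NKH477 (200 nM), 30 min, room temperature. Detection by time-resolved FRET of cAMP.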

Records with an inconclusive call do not appear. Calls of active or inactive are those of the source. Unless noted, calls follow the shape of the full dose curve.

Sequence of Muscarinic acetylcholine receptor M1 (Homo sapiens) (P11229 whole entry, looked up): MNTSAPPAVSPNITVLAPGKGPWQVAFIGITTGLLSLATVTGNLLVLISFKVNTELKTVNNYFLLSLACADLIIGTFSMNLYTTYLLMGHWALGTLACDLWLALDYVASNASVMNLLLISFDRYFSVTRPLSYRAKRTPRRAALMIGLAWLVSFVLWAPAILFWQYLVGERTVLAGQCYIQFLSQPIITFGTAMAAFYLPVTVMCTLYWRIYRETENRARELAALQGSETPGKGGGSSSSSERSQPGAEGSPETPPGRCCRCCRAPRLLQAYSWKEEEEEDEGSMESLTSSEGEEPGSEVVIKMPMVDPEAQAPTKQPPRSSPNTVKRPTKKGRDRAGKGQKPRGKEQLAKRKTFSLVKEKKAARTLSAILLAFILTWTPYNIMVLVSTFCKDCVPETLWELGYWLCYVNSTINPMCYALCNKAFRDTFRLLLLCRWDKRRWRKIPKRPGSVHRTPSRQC
Sequence of D(2) dopamine receptor (Homo sapiens) (P14416 whole entry, looked up): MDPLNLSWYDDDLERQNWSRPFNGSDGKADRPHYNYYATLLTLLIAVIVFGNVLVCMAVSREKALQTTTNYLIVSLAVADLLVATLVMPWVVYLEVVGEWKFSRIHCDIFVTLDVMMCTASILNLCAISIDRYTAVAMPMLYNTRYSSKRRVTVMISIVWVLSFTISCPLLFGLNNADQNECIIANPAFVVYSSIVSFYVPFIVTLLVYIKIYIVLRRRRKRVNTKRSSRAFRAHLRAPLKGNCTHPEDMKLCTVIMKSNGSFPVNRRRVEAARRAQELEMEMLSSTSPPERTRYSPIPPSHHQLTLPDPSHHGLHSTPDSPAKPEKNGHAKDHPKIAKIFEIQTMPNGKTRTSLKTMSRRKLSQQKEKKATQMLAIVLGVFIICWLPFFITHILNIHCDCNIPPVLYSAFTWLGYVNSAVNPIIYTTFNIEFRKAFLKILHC
Sequence of Beta-2 adrenergic receptor (Homo sapiens) (P07550 whole entry, looked up): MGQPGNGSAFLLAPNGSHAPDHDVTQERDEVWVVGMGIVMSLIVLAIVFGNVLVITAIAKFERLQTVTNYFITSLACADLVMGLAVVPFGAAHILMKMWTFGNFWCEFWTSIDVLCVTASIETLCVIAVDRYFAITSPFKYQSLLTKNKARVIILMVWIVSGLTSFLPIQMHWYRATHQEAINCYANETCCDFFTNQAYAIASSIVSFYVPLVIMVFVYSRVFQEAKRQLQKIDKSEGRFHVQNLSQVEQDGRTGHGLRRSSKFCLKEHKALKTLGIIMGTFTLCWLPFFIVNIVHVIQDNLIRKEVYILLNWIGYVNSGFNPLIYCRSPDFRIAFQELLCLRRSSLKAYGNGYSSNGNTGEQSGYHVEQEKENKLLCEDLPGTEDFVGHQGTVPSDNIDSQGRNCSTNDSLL
Sequence of Gonadotropin-releasing hormone receptor (Homo sapiens) (P30968 whole entry, looked up): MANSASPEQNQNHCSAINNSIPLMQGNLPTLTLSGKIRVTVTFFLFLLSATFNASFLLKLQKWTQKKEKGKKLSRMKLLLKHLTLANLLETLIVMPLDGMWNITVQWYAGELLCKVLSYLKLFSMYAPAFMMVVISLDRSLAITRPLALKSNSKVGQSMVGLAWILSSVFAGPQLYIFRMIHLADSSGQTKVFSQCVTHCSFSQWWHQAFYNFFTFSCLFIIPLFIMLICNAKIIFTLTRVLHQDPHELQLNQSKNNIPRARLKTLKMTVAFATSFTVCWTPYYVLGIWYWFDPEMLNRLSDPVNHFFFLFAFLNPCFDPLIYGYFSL
Sequence of 5-hydroxytryptamine receptor 2A (Homo sapiens) (P28223 whole entry, looked up): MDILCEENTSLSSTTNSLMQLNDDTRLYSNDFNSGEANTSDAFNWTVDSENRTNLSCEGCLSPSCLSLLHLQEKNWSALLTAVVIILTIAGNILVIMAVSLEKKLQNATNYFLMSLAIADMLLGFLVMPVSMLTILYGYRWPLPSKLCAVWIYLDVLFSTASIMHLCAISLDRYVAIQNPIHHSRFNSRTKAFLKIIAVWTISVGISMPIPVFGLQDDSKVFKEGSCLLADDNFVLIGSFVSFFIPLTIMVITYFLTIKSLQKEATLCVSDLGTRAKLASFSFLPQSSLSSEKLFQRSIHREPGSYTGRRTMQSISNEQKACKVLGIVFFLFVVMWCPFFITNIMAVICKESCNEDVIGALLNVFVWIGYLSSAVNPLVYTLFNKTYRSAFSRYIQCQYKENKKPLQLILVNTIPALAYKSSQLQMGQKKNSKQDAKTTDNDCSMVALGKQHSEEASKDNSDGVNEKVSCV
Sequence of KiSS-1 receptor (Homo sapiens) (Q969F8 whole entry, looked up): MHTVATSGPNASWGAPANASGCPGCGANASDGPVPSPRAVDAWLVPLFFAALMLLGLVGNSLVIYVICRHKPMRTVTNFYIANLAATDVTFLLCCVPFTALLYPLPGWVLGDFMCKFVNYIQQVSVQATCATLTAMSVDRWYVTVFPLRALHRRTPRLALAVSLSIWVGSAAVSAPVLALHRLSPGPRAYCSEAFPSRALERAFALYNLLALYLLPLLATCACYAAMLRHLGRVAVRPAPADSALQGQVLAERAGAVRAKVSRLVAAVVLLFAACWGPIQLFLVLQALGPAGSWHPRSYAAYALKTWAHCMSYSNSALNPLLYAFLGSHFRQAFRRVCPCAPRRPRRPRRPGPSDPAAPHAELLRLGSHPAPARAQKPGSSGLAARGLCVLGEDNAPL

Consider `CC(CO)CO`, for which the Potency result in [1], in assay [2], in assay [3], in assay [4], in [5] and in assay [6] was “inactive” throughout. Besides, the Potency result in assay [7], in assay [8], in [9], in [10], in assay [11] and in assay [12] was “inactive” in each case. The Potency result in assay [13], in assay [14], in assay [15], in assay [16] and in assay [17] was “inactive” in each case.

With `ClC(c1ccccc1)(c1ccccc1)c1ccccc1`, the Potency entry in [1], in assay [2], in [3], in assay [4], in assay [5] and in assay [6] was “inactive” each time. In addition, the Potency result in [7], in assay [8], in [9], in [10], in assay [11] and in [12] was “inactive” in each case. Moreover, the Potency result in [13], in assay [14], in assay [18], in assay [15], in assay [17] and in [19] was “inactive” throughout. For the same compound, in [20], the Potency entry is “inactive”.

In the case of `CCC(C(=O)NC(N)=O)c1ccccc1` (configuration not stated), the Potency entry in assay [1], in [2], in assay [3], in assay [4], in assay [5] and in assay [6] was “inactive” each time. Moreover, the Potency entry in [7], in [8], in assay [9], in assay [10], in assay [11] and in [12] was “inactive” each time. Besides, the Potency result in [13], in assay [14], in assay [18], in assay [16], in assay [17] and in assay [19] was “inactive” in each case. Also, in assay [20], the Potency entry was “inactive”.

On to `Cc1ccc(C=O)cc1`, for which the Potency result in assay [1], in assay [2], in assay [3], in assay [4], in assay [5] and in assay [6] was “inactive” each time. In addition, the Potency result in [7], in assay [8], in assay [9], in assay [10], in assay [11] and in assay [12] was “inactive” in each case. Also, the Potency result in assay [13], in assay [14], in assay [18], in assay [15], in assay [19] and in assay [20] was “inactive” each time.

Take `COc1ccc(N=[N+]([O-])c2ccc(OC)cc2)cc1`: the Potency result in assay [1], in assay [2], in [3], in assay [4], in [5] and in [6] was “inactive” throughout. Also, the Potency entry in [7], in [8], in assay [9], in [10], in assay [11] and in assay [12] was “inactive” in each case. Further, the Potency entry in [13], in assay [14], in assay [18], in assay [17], in [19] and in [20] was “inactive” throughout.

For the compound `Cc1ccc(C(=O)C(=O)O)cc1C`, the Potency result in assay [1], in assay [2], in assay [3], in [4], in assay [5] and in [6] was “inactive” each time. Further, the Potency entry in assay [7], in assay [8], in [9], in assay [10], in assay [11] and in [12] was “inactive” throughout. Besides, the Potency result in [13], in [14], in [18], in [16], in assay [19] and in assay [20] was “inactive” throughout.

For the compound `NS(=O)(=O)c1cc2c(cc1Cl)NC(C1CC3C=CC1C3)NS2(=O)=O` (configuration not stated), the Potency result in assay [1], in [2], in [3], in assay [4], in [5] and in assay [6] was “inactive” throughout. Moreover, the Potency entry in assay [7], in assay [9], in assay [10], in assay [11], in [12] and in assay [13] was “inactive” each time. Further, the Potency entry in assay [14], in assay [18], in assay [15], in assay [17], in assay [19] and in assay [20] was “inactive” in each case. Moreover, the Potency in assay [8] was 3.97 µM (active).

`NCc1ccc(S(N)(=O)=O)cc1`: the Potency result in assay [1], in assay [2], in assay [3], in assay [4], in assay [5] and in [6] was “inactive” in each case. Also, the Potency entry in assay [7], in assay [8], in assay [9], in assay [10], in assay [11] and in [12] was “inactive” each time. In addition, the Potency result in [13], in assay [14], in [18], in assay [16], in assay [17] and in [19] was “inactive” throughout. Moreover, the Potency entry in assay [20] is “inactive”.
